# Laboratory results taken from PubChem BioAssay AID1671202 (University of Kansas High Throughput Screening Laboratory, 2021).
# About 6,900 (3.6%) of roughly 190,000 compounds were called active. The full list was thinned out, with actives kept by preference. Unmarked numbers belong to inactive results. No stated cut-off is given here; in the data, active means inhibition above about 50%; inactive means the rest.
# Target: Huntingtin (Homo sapiens) (UniProt P42858)
# Experiment: mutant huntingtin-calmodulin interaction inhibitors – biochemical, AlphaScreen, primary screen (AID 1671202);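 on inhibition: 0% = both proteins with DMSO and 100% = one protein alone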
# Conditions: AlphaScreen His-mHTT/GST-CaM binding, luminescence; at 15 µM, stronger effect = higher value
# Chain of Huntingtin (Homo sapiens) (P42858 whole entry, looked up, stated change not applied): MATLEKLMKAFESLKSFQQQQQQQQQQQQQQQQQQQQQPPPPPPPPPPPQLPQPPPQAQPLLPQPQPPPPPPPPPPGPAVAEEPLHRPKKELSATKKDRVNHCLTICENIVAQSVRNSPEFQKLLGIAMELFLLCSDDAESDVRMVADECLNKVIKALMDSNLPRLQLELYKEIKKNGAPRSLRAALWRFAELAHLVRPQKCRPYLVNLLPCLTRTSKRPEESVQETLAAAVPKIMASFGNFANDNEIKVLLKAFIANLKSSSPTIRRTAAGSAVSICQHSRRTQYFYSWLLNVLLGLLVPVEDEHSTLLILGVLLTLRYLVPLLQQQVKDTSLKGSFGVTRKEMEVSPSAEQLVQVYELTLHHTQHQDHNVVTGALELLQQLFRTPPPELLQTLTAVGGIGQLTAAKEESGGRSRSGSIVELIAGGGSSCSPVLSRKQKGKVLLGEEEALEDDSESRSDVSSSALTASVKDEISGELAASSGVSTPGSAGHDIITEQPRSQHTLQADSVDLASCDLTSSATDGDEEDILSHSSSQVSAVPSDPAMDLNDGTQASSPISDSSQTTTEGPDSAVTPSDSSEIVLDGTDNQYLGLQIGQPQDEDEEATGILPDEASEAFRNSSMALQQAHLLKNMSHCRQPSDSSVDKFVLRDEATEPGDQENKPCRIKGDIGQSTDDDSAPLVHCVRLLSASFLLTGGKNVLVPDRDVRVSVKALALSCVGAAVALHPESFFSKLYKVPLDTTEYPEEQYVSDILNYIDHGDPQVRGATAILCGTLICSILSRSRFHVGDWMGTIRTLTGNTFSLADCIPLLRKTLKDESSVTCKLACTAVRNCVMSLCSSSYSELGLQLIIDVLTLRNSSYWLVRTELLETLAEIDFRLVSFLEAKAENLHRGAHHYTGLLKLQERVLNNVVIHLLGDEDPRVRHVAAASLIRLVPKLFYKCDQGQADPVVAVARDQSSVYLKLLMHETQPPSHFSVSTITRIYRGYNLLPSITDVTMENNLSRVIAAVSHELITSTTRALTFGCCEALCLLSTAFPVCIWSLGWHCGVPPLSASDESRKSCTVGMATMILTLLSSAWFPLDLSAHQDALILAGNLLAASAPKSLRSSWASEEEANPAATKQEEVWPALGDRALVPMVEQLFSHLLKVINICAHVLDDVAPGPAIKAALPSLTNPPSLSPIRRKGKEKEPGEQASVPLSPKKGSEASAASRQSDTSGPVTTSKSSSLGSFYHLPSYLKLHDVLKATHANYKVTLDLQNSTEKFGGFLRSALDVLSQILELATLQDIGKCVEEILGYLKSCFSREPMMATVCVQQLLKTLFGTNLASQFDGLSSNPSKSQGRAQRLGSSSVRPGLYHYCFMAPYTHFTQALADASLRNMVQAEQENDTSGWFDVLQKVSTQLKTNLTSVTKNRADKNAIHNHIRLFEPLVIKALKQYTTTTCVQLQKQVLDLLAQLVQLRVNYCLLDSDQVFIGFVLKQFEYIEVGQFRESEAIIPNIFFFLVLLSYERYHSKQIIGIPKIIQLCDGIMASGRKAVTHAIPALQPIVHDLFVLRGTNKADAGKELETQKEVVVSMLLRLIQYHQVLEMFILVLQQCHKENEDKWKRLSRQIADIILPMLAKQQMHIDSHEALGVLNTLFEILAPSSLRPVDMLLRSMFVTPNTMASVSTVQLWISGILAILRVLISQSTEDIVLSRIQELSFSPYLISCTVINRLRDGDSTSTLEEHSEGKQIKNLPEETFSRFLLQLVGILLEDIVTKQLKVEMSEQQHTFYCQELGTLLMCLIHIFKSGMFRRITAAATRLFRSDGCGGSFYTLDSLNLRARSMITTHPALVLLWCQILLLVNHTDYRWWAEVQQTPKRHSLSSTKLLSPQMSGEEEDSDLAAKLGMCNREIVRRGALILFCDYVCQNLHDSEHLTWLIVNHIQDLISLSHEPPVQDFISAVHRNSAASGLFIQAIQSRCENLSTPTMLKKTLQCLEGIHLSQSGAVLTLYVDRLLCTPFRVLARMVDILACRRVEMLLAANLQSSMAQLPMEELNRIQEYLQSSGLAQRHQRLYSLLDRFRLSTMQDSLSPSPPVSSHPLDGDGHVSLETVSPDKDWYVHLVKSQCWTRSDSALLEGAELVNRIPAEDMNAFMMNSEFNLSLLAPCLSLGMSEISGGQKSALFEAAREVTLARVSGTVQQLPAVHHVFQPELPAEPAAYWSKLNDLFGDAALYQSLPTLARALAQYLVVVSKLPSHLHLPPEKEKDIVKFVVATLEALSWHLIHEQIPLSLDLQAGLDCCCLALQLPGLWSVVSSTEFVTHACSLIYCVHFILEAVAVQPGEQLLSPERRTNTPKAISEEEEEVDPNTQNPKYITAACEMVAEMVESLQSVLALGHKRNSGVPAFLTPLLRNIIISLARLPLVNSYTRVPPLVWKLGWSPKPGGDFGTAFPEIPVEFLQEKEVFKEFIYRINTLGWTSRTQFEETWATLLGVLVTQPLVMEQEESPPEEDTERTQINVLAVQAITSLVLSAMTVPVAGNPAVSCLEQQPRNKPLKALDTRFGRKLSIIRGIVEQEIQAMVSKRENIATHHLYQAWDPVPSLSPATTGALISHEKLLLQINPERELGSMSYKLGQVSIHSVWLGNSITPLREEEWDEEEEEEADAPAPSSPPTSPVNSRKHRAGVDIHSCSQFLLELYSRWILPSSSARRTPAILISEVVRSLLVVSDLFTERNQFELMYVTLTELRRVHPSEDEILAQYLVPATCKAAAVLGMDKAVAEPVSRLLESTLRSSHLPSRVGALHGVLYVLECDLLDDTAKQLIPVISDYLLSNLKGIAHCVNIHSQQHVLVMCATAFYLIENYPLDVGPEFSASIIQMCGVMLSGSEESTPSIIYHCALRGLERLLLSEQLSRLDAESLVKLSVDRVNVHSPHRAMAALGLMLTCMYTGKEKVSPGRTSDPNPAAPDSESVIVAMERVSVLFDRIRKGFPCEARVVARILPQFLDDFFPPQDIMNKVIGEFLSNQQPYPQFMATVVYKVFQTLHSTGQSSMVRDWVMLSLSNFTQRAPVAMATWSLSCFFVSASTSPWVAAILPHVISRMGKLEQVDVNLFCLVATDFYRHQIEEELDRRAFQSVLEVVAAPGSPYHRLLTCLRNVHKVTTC
row,Structure (SMILES),inhibition
1,COc1ccc(OC)c(NC(=O)NS(=O)(=O)c2ccc(C)cc2)c1,14.2%
2,Cc1cc(C2CCCN2C(=O)c2ccn(C)n2)no1 (stereo not drawn),-4.24%
3,Cc1ccc(NC(=O)CN2C(=O)C(c3ccc(Cl)cc3)=NC2(C)C)cc1,-11.7%
4,CCOc1ccc(/C=C2/N=C(c3ccc(Cl)cc3)OC2=O)cc1OCC,-5%
5,COc1ccc(OC)c(NC(=O)c2c(NCc3ccc(C)o3)sc3c2CCC3)c1,7.9%
6,Cc1ccc(C2=CC(c3ccc(C)cc3)n3nc(CCCO)nc3N2)cc1 (stereo not drawn),24%
7,C=CCOc1ccc(/C=C2/C(=O)ON=C2C)cc1OCC,89% (active)
8,CCCCS(=O)(=O)N1CCc2c(nc3cc(-c4ccccc4Cl)[nH]n3c2=O)C1,21.9%
9,COc1cccc(CNC(=O)N2CCCC3(C2)Nc2cccnc2NC3=NC2CCCC2)c1 (stereo not drawn),1.31%
10,COc1ccc(C2CC(c3ccc(Cl)cc3Cl)Nc3nc(N)nn32)cc1OC (stereo not drawn),70.9% (active)
11,O=C(NCCc1ccccn1)C1CCN(c2nccn3nc(-c4ccc(F)cc4)cc23)CC1,15%
12,C=CCOC(=O)C1=C(C)NC2=C(C(=O)CC(C)(C)C2)C1c1ccc(OCC)c(OC)c1 (stereo not drawn),-6.9%
13,CCOc1cc(/C=C2\C(=O)NC(=O)N(c3ccc(Br)cc3)C2=O)ccc1O,5%
14,Cc1ccccc1NCc1cc(=O)oc2cc(O)c(O)cc12,29.6%
15,COc1ccc(C2C(=C(O)c3ccc(Cl)cc3)C(=O)C(=O)N2CCCN(C)C)c(OC)c1 (stereo not drawn),-4.4%
16,CSc1ccc(Oc2cccc3c2S(=O)(=O)N([C@H](C)c2ccccc2)C[C@@H](COCc2ccccc2)O3)cc1C,-4.7%
17,CC(C)C[C@@H]1COc2cc(N3CCC[C@@H]3CO)ccc2S(=O)(=O)N1,-7.7%
18,CC(=O)NCCN1C(=O)C(=O)C(=C(O)c2ccc(Cl)cc2)C1c1ccc(Br)cc1 (stereo not drawn),-0.6%
19,CCOc1ccc(C2CC(c3ccccc3Cl)n3nc(N)nc3N2)cc1 (stereo not drawn),36.1%
20,O=C(COc1ccccc1)Nc1nc2ccccc2s1,-8.3%
21,COc1ccc2c(c1)c(=O)oc1c(C)c(OCc3ccc(C(=O)O)o3)ccc12,4%

row,Structure (SMILES),inhibition
1,COc1cc(OC)c2c(c1C(CCN1CCCCC1)c1ccc(N(C)C)cc1)OC(=O)CC2c1ccc(N(C)C)cc1 (stereo not drawn),76.8% (active)
2,Cc1ccc(CCNC(=O)c2cc3n(n2)CCCN(Cc2ccc(Cl)cc2)C3=O)cc1,27.7%
3,COc1ccc(C2=NOC(C(=O)N3CCC4(CC3)OCCO4)C2)cc1OC (stereo not drawn),-8.22%
4,CCOc1cc(/C=C2\C(=O)NN(c3ccccc3)C2=O)cc(Cl)c1OCC,61% (active)
5,COc1ccc(NC(=O)Nc2cccc3cccnc23)cc1,11.4%
6,Cc1ccc([C@H]2C[C@H](O)[C@@H](n3cc(COC(=O)c4ccccc4)nn3)CN2CC2CCCCC2)cc1,23.1%
7,O=C(Cc1cccs1)Nc1nnc(C2CC(=O)N(c3ccc(Cl)cc3)C2)o1 (stereo not drawn),95.7% (active)
8,Cc1c(N=C2C=C(C(C)C)C(=O)C(C(C)C)=C2)c(=O)n(-c2ccccc2)n1C,8%
9,O=C(c1ccc(-c2ccsc2)nc1)N1CCCCCC1,-6.2%
10,O=C(c1cccs1)N1CCN(C2=NN=C(c3ccccc3)CS2)CC1,86.5% (active)
11,CCN(CC)C(=NS(=O)(=O)c1ccccc1)c1ccc(Cl)cc1,-3%
12,N#CCSc1nc2c(c(=O)n1Cc1ccccc1)C1(CCCC1)Cc1ccccc1-2,-2.7%
13,CS(=O)(=O)N1CCc2cc(NC(=O)Nc3ccccc3)ccc21,12.4%
14,COc1ccc2c(c1)OCC/C2=N\OC(=O)c1cc(Cl)ccc1OC,inactive
15,N#CC1=C(N)Oc2c(sc3ccccc23)C1c1ccco1 (stereo not drawn),53% (active)
16,O=C(c1ccccc1)c1cc(S(=O)(=O)C(F)(F)F)ccc1[N+](=O)[O-],34%
17,NNc1nc2sc3c(c2c(=O)n1Cc1ccccc1)CCCC3,79.8% (active)
18,CCOc1ccc(C2CC(c3ccc(Cl)cc3)Nc3nnnn32)cc1OC (stereo not drawn),38%
19,COc1ccc2oc(=O)c(-c3nnc(Nc4ccc(C)cc4)s3)cc2c1,3%
20,COc1ccccc1C(=O)N1CCc2nc(-c3ccc(Cl)cc3)ncc2C1,9.54%
21,N=C1S/C(=C\c2cccs2)C(=O)N1c1ccc2c(c1)OCO2,2%

row,Structure (SMILES),inhibition
1,CC1=C(C(=O)Nc2ccc(Br)cn2)C(c2cccnc2)C2=C(CCCC2=O)N1 (stereo not drawn),1%
2,Cc1cccc2nnc(N3CCC(C(=O)Nc4ccc(Cl)cc4)CC3)n12,3.32%
3,COc1ccc(C2=NN3COc4ccc(Br)cc4C3C2)cc1 (stereo not drawn),34%
4,COc1ccc(-c2noc(C3CCN(CC(=O)Nc4ccc(C)c(F)c4)CC3)n2)cc1,-6.73%
5,Cc1ccc(-c2cc3c(N4CCC(C(=O)NCc5cccnc5)CC4)nccn3n2)cc1C,59.9% (active)
6,CC(SCc1ccccc1)C(=O)Nc1ccc(Cl)cc1 (stereo not drawn),-33.9%
7,O=c1oc2ccccc2cc1-c1csc(N=Cc2ccccc2O)n1,26%
8,CCN1/C(=C2\N=C(c3ccccc3)OC2=O)C=Cc2ccccc21,39%
9,Cc1ccc(CNC(=O)c2ccnc(N3CCNC(c4ccccc4)C3)c2)cc1 (stereo not drawn),35.5%
10,Cc1ccc2c(c1)C(c1ccc(F)cc1)N(C(=O)c1ccc(C)c(C)c1)CC(=O)N2 (stereo not drawn),69% (active)
11,CC(C)CC1C(=O)N(Cc2cn(Cc3ccco3)nn2)CCS(=O)(=O)N1Cc1ccc(-c2ccc(Cl)c(Cl)c2)cc1 (stereo not drawn),97.6% (active)
12,CN1CCCc2cc(C(CNC(=O)c3ccccc3Cl)N3CCOCC3)ccc21 (stereo not drawn),19.8%
13,COc1ccc(N2CCN(CC(O)COc3ccc(C(C)=O)cc3)CC2)cc1 (stereo not drawn),3.7%
14,CCCc1cc(=O)[nH]c(SCC(=O)Nc2cc(C(F)(F)F)ccc2Cl)n1,-6.6%
15,COc1ccc(C(=O)N2CCc3cc(OC)c(OC)cc3C2c2ccccc2)cc1OC (stereo not drawn),83.2% (active)
16,COc1cc(C(CCN2CCN(c3ccccc3)CC2)c2c(OC)cc(OC)c3ccc(=O)oc23)cc(OC)c1OC (stereo not drawn),89.6% (active)
17,CC(=O)N(C)CC(=O)N1N=C(c2ccccc2Cl)CC1c1ccccc1Cl (stereo not drawn),56.2% (active)
18,Cc1ccc(C(=O)NC2CCN(c3ccccc3C(=O)N(C)C(C)C)CC2)cc1,6.6%
19,CCOc1cccc2cc(C(=O)Nc3ccc(Cl)cc3Cl)c(=O)oc12,1%
20,CCCNC(=O)C1CN(C(=O)c2ccccc2F)CC1c1cccc(F)c1 (stereo not drawn),-5.9%
21,O=C(/C(=C1\Nc2ccc([N+](=O)[O-])cc2N1)[N+](=O)[O-])N1CCCCC1,8%
